AMA1 RON2 block = qHTS for Inhibitors of AMA1-RON; Towards Development of Antimalarial Drug Lead: Primary Screen; Plasmodium falciparum AMA1 (3D7) - RON2 peptide interaction; AlphaScreen AMA1-biotinylated RON2 peptide binding; Potency, µM (series often up to 58.2 µM), without a hit: at the top dose activity change, negative = inhibition, most hits filed as inhibitors; 0.2% of 360,000 active; AID 720542, 2013;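 note: 0% = vehicle wells and -100% = peptide control; nearly all actives have a fitted effect of over 45% in size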
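AMA1 (3D7) with his tag at 25 nM final met compounds first, then biotinylated RON2 peptide at 25 nM; detection used donor plus acceptor beads, 10 µg/mL apiece, read by AlphaScreen after 30 min at room temperature.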
Pf growth 96h = Primary qHTS for delayed death inhibitors of the malarial parasite plastid, 96 hour incubation; 6.9% of 320,000 active; AID 504834, 2011; P. falciparum luciferase reporter growth, 96 h; Potency, µM (series often up to 28.7 µM), inactives show at the top dose activity change, negative = inhibition, most hits filed as inhibitors; note: % is set by controls: 0 for no effect and ±100 for the full control effect
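Readout is luminescence from an integrated firefly luciferase in P. falciparum. Red cells, 2% hematocrit and 0.05% parasitemia final, were cultured with compound through two parasite generations (96 hours) at 37 C, 5% CO2.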
Pf growth 48h = Primary qHTS for delayed death inhibitors of the malarial parasite plastid, 48 hour incubation | Potency, µM (series often up to 28.7 µM), for inactives: top-dose activity change, negative = inhibition, most hits filed as inhibitors | 5.9% of 310,000 active | P. falciparum luciferase growth in erythrocytes, 48 h; note: % is set by controls: 0 for no effect and ±100 for the full control effect
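Luminescence readout; reporter = integrated firefly luciferase in P. falciparum. RBC culture at 2% hematocrit, 0.1% parasitemia final, 37 C/5% CO2; decreased signal taken as growth inhibition.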
SARS PLpro yeast = qHTS of Yeast-based Assay for SARS-CoV PLP. S. cerevisiae expressing SARS-CoV PLpro, growth rescue. Potency, µM (doses to about 32.9 µM), for the others: at the top dose activity, positive = growth rescue, most hits filed as activators. 0.19% of 330,000 active. AID 485353, 2010; calls by dose curve; note: 0% is about no effect; nearly all actives have a fitted effect of over 55% in size
* = called active by the depositor; [ ] = dose if it differs, or a comment. In the library only some 9.4% were active in any assay of this set; here they are far more common. Unless noted, calls come from the whole dose curve; as a rule, active = well fitted curve in the direction sought with a large enough effect; inconclusive = small, poorly fitted or top-dose-only effect, or another doubt; inactive = no such curve, though single readings can be large; an effect the other way counts as inactive or inconclusive. Potency is the fitted concentration of half-maximal effect.

Results for CCOC(=O)[C@H]1[C@H]2COc3ccc(Br)cc3[C@@H]2N2C(=O)c3cc(F)c(F)cc3NC(=O)[C@@]12C ?
AMA1 RON2 block: 11.6%; Pf growth 96h: inconclusive; Pf growth 48h: 16.5µM*; SARS PLpro yeast: 4.8%

How did O=C(C1=C[C@@H](c2ccc3c(c2)OCO3)C[C@@H](OCc2ccc(CO)cc2)O1)N1CCOCC1 do in these assays?
AMA1 RON2 block: 3.4%; Pf growth 96h: inconclusive; Pf growth 48h: -12.7%; SARS PLpro yeast: 0.4%

Results for COC(=O)c1cccc(C23CC4(C2)[C@H](CN(CC2CCCCC2)[C@@H]4c2ccccc2)C3c2ccccc2)c1 (stereo partly drawn) ?
AMA1 RON2 block: -6.5%; Pf growth 96h: 4.15µM*; Pf growth 48h: 10.4µM*; SARS PLpro yeast: -4.1%

How did CC(C)(C)n1cnc2cc(NCc3ccc(Br)cc3)ccc21 do in these assays?
AMA1 RON2 block: -18.9%; Pf growth 96h: -12.7%; Pf growth 48h: -13.0%; SARS PLpro yeast: 0.9%

How did O=C(/C=C\c1ccco1)Oc1cccc2cccnc12 do in these assays?
AMA1 RON2 block: 65.9%; Pf growth 96h: -13.0%; Pf growth 48h: inconclusive; SARS PLpro yeast: 2.0%

How did Cc1nnc2sc(SCc3ccccc3)nn2c1=O do in these assays?
Pf growth 96h: inconclusive; Pf growth 48h: 10.4µM*; SARS PLpro yeast: -28.3%

Results for O=[N+]([O-])c1c(NCc2ccco2)ncnc1NCc1ccco1 ?
AMA1 RON2 block: -26.7%

What do the screens show for `COc1cccc(NC(=O)C(Cc2ccccc2)n2cccc2)c1` (stereo not drawn)?
AMA1 RON2 block: 2.7%; Pf growth 96h: inconclusive; Pf growth 48h: inconclusive; SARS PLpro yeast: -4.8%

What do the screens show for `COc1ccc(CCN2CCCn3c2nc2c3c(=O)n(Cc3ccccc3F)c(=O)n2C)cc1OC`?
AMA1 RON2 block: -11.1%; Pf growth 96h: 2.94µM*; Pf growth 48h: 2.33µM*; SARS PLpro yeast: -2.4%

What do the screens show for `CC1CCN(CCNC(=O)C2CCN(S(=O)(=O)c3cccc4nsnc34)CC2)CC1`?
AMA1 RON2 block: 13.4%; Pf growth 96h: inconclusive; Pf growth 48h: -15.0%; SARS PLpro yeast: 0.8%

What do the screens show for `Cc1ccc(-c2cc(C(=O)N/N=C/c3ccco3)n[nH]2)s1`?
AMA1 RON2 block: 22.6%; Pf growth 96h: 67.8%; Pf growth 48h: 10.4µM*; SARS PLpro yeast: 7.0%

Results for CCCCc1n(CC(=O)c2ccc(Cl)cc2)c2ccccc2[n+]1C ?
AMA1 RON2 block: -10.8%; Pf growth 96h: inconclusive; Pf growth 48h: 1.17µM*

How did CCCC(C(=O)Nc1ccc(S(=O)(=O)Nc2ncccn2)cc1)c1ccccc1 (stereo not drawn) do in these assays?
AMA1 RON2 block: 18.5%; Pf growth 96h: -18.0%; Pf growth 48h: 13.0%; SARS PLpro yeast: 1.4%

What do the screens show for `COc1ccc(S(=O)(=O)Nc2cc3c4c(oc3c3ccccc23)CCCC4=O)cc1`?
AMA1 RON2 block: 7.9%; Pf growth 96h: 9.28µM*; SARS PLpro yeast: -3.2%

How did CCOc1ccccc1-n1c(O)c(C=Nc2ccc(N(CC)CC)cc2)c(=O)[nH]c1=O do in these assays?
AMA1 RON2 block: -8.4%; Pf growth 96h: inconclusive; Pf growth 48h: inconclusive; SARS PLpro yeast: 2.8%

What do the screens show for `NC1=NC[C@H](CC2CCCCC2)N1CCc1cc(C(F)(F)F)cc(C(F)(F)F)c1`?
AMA1 RON2 block: 4.6%; Pf growth 96h: 2.33µM*; Pf growth 48h: 2.94µM*; SARS PLpro yeast: -6.6%

What do the screens show for `O=C(Cn1c2[n+](c3ccc(C(F)(F)F)cc31)CCCCC2)c1cccc([N+](=O)[O-])c1`?
AMA1 RON2 block: 2.3%; Pf growth 96h: 13.1µM*; Pf growth 48h: 14.7µM*; SARS PLpro yeast: -2.7%

How did CCn1nc(C)c(CNC(=O)C2CCC(=O)N(CCc3ccc(Cl)cc3)C2)c1C (stereo not drawn) do in these assays?
AMA1 RON2 block: 0.0%; Pf growth 96h: 9.28µM*; Pf growth 48h: -6.7%; SARS PLpro yeast: 2.2%

Results for Cc1ccc2c(c1)C=CC(C#N)N2C(=O)Oc1ccccc1 (stereo not drawn) ?
AMA1 RON2 block: 0.0%

How did Cc1ccc(CN2C3CCCC2CC(NC(=O)c2ccc(F)cc2)C3)cc1 (stereo not drawn) do in these assays?
AMA1 RON2 block: 0.8%; Pf growth 96h: 25.2%; Pf growth 48h: 10.4µM*; SARS PLpro yeast: -6.1%

High-throughput results from PubChem BioAssay.
